From PubChem BioAssay
Several values for one entry are separate records, joined by “and”; a condition that tells them apart may be missing. Identical values can stand only once. Activity calls are given as the source filed them. Unless noted, no stated cut-off is given here; in the data, active means inhibition above about 80%; inactive means the rest.

Tests used:
[1] = growth inhibition, single agents and combos, CRL2098, cell-based, BGB or cisplatin IC20 combos, synergistic combos for chromothripsis tumors (AID 1671454); details: CRL2098 osteosarcoma cells, drug combinations, stronger effect = higher value;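 further: cells exposed for 96 h before readout; 0% = vehicle DMSO and 100% = killing by high DMSO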
[2] = growth inhibition, single agents and combos, HD-MB03, cell-based, BGB or cisplatin IC20 combos, synergistic combos for chromothripsis tumors (AID 1671455; in the data active means inhibition above about 83%;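 further: 0% = vehicle DMSO and 100% = high DMSO as cytotoxic control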); details: HD-MB03 medulloblastoma cells, stronger effect = higher value
[3] = growth inhibition, single agents and combos, UWB1.289, cell-based, BGB or cisplatin combos, synergistic combos for chromothripsis tumors (AID 1671456); details: UWB1.289 ovarian carcinoma cells, stronger effect = higher value;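 further: cells exposed to compound for four days; 0% = vehicle DMSO and 100% = killing by high DMSO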
[4] = growth inhibition, single agents and combos, LFS_MB_2R, cell-based, cisplatin combos, synergistic combos for chromothripsis tumors (AID 1671457); details: LFS_MB_2R medulloblastoma cells, stronger effect = higher value;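 further: cells exposed to compound for four days before readout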
[5] = growth inhibition, MDA-MB-436, cell-based, BGB or cisplatin combos, synergistic combos for chromothripsis tumors (AID 1671458; call rule not given here;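 further: cells exposed for 96 hours; 0% = vehicle DMSO and 100% = killing by high DMSO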); details: MDA-MB-436 breast carcinoma growth inhibition, drug combinations, stronger effect = higher value
[6] = UWB1.289_BRCA1 ovarian cancer growth, cell-based, BGB or cisplatin combinations (AID 1671459); details: UWB1.289 BRCA1 ovarian carcinoma, drug combinations, stronger effect = higher value
[7] = drug combination toxicity in non-malignant astrocytes – cell-based, BGB or cisplatin IC20 combos, cytotoxicity control for chromothriptic childhood tumor combination screen (AID 1671460); details: Human astrocytes, viability inhibition, drug combinations, at 0.5 µM, stronger effect = higher value;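 further: cells exposed to compounds for 96 hours before viability readout; 0% = vehicle and 100% = killing control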
[8] = BT084 cell growth, single and combined drugs, ICGC_MB145, cisplatin and BGB IC40 combos (AID 1671461); details: BT084 medulloblastoma cells, drug combinations, stronger effect = higher value;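 further: cells exposed to drugs for 96 hours; 0% = vehicle DMSO and 100% = high DMSO full killing control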
[9] = RCMB18 cell growth, single agent and combined, cisplatin and BGB IC40 combos (AID 1671462); details: RCMB18 medulloblastoma cells, stronger effect = higher value;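 further: cells exposed to compound for four days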
[10] = CRL1545 cell growth, single agent and combined, cisplatin and BGB IC20 combos (AID 1671464); details: CRL1545 osteosarcoma cells, stronger effect = higher value;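 further: cells exposed to compound for 96 hours before readout; 0% = vehicle DMSO and 100% = high DMSO killing control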
[11] = growth inhibition, single agent or in combination, cell-based, chromothripsis tumors, cisplatin or BGB combos (AID 1671449); details: LFS_MB_P medulloblastoma cells;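 further: cells exposed for 96 hours; 0% = vehicle DMSO and 100% = killing by high DMSO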
[12] = growth inhibition, single agent and combos, cell-based, chromothripsis tumors, cisplatin or BGB combos (AID 1671450); details: HDN33 neuroblastoma cells, stronger effect = higher value;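 further: cells exposed to compound for four days; 0% = vehicle DMSO and 100% = cell killing by high DMSO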
[13] = growth inhibition, single agents and combos, ICB984, cell-based, cisplatin or BGB combos, synergistic combos for chromothripsis tumors (AID 1671451; call rule not given here;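 further: cells exposed for 96 hours before readout; 0% = vehicle DMSO and 100% = killing by high DMSO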); details: ICB984 medulloblastoma cells, drug combinations, stronger effect = higher value
[14] = growth inhibition, single agents and combos, LFS_MB_1R, cell-based, cisplatin or BGB combos, synergistic combos for chromothripsis tumors (AID 1671452); details: LFS_MB_1R medulloblastoma cells, stronger effect = higher value;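 further: cells exposed for 96 hours before readout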
[15] = growth inhibition, single agents and combos, HTB85, cell-based, BGB or cisplatin IC20 combos, synergistic combos for chromothripsis tumors (AID 1671453); details: HTB85 osteosarcoma cells, drug combinations, stronger effect = higher value;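 further: cells exposed for 96 hours before readout; 0% = vehicle DMSO and 100% = high DMSO killing control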
[16] = measured here: combination with BGB at IC20, at 0.5 µM
[17] = measured here: combination with cisplatin at IC20, at 0.5 µM
[18] = measured here: combo with BGB at IC20, at 0.5 µM
[19] = measured here: combo with cisplatin at IC20, at 0.5 µM
[20] = measured here: inhibition with BGB combination, at 0.05 µM
[21] = measured here: inhibition with cisplatin combination, at 0.05 µM
[22] = measured here: combination with cisplatin, at 0.5 µM
[23] = measured here: combination with cisplatin, at 5 µM
[24] = measured here: BGB combination, at 0.5 µM
[25] = measured here: BGB combination, at 5 µM
[26] = measured here: cisplatin combination, at 0.5 µM
[27] = measured here: cisplatin combination, at 5 µM
[28] = BGB combination, concentration series, at 5 µM
[29] = cisplatin combination, concentration series, at 5 µM
[30] = measured here: combo with BGB IC20
[31] = measured here: combo with cisplatin IC20
[32] = cisplatin combination, at 0.5 µM
[33] = measured here: BGB IC40 combination 0.05 uM, at 0.05 µM
[34] = measured here: BGB IC40 combination, at 0.05 µM
[35] = measured here: with BGB IC20 combination, at 0.5 µM
[36] = measured here: with cisplatin IC20 combination, at 0.5 µM
[37] = measured here: combination with BGB IC40, at 0.05 µM

Compound: CCC(Sc1nnc2c3ccccc3n(CC)c2n1)C(=O)Nc1ccccc1OC (stereo unspecified)
- inhibition ([1]; at 0.5 µM): -23.4% (inactive)
- inhibition [1, 16]: -38.3%
- inhibition [1, 17]: -32%
- inhibition ([2]; at 0.5 µM): -13.9% (inactive)
- inhibition [2, 18]: -20.2%
- inhibition [2, 19]: -12.1%
- inhibition ([3]; at 0.5 µM): 1.85% (inactive)
- inhibition [3, 20]: -11.2%
- inhibition [3, 21]: -1.41%
- inhibition ([4]; at 0.5 µM): -23.8% (inactive)
- inhibition [4, 22]: -34.2%
- inhibition [4, 23]: -45.7%
- inhibition ([5]; at 0.5 µM): -18.3% (inactive)
- inhibition [5, 24]: -16.3%
- inhibition [5, 25]: -14.5%
- inhibition [5, 26]: -37.5%
- inhibition [5, 27]: -22%
- inhibition [6, 28]: -8.24%
- inhibition ([6]; at 0.5 µM): 0.44% (inactive)
- inhibition [6, 29]: 11.1%
- inhibition [7]: 10.6% (inactive)
- inhibition [7, 30]: 14.7%
- inhibition [7, 31]: 10.3%
- inhibition ([8]; at 0.5 µM): -2.76% (inactive)
- inhibition [8, 32]: -8.44%
- inhibition ([8]; cisplatin combination, at 5 µM): -148%
- inhibition [8, 33]: -28.4%
- inhibition ([8]; single agent, at 5 µM): -15.3%
- inhibition ([9]; at 0.5 µM): -9.8% (inactive)
- inhibition ([9]; cisplatin combo, at 5 µM): -1.17%
- inhibition [9, 34]: -28%
- inhibition [9, 22]: -27.5%
- inhibition ([9]; single agent, at 5 µM): -2.94%
- inhibition ([10]; at 0.5 µM): -6.26% (inactive)
- inhibition [10, 35]: 3.68%
- inhibition [10, 36]: -13%
- inhibition ([10]; single agent, at 0.05 µM): -16.5%
- inhibition ([10]; single agent, at 5 µM): 1.47%

Compound: Nc1nc(F)nc2c1ncn2C1OC(CO)C(O)C1O (stereo unspecified)
- inhibition ([11]; at 0.5 µM, stronger effect = higher value): -23.4% (inactive) and 5.5% (inactive)
- inhibition ([11]; measured here: combination with BGB IC20, at 0.005 µM): -13.1% and 10.2%
- inhibition ([11]; measured here: combination with BGB IC40, at 0.005 µM): -4.16% and 17.3%
- inhibition [11, 37]: -14.8% and 4.66%
- inhibition ([11]; measured here: combination with cisplatin, at 0.5 µM, stronger effect = higher value): -27.4% and 14.8%
- inhibition ([11]; measured here: combination with cisplatin, at 5 µM, stronger effect = higher value): 85.8% and 94.5%
- inhibition ([12]; BGB combo, at 5 µM): 27.6% and 14.7%
- inhibition ([12]; at 0.5 µM): -7.43% (inactive) and -36.4% (inactive)
- inhibition ([12]; cisplatin combo, at 5 µM): 20.8% and 7.89%
- inhibition [12, 35]: 3.36% and -26.3%
- inhibition [12, 36]: -16.4% and -54.5%
- inhibition ([12]; single agent, at 5 µM): 45.6% and 12.3%
- inhibition ([13]; BGB IC20 combo, at 0.005 µM): 20.7% and -6.33%
- inhibition ([13]; BGB IC40 combo, at 0.005 µM): -14.7% and -39.6%
- inhibition ([13]; BGB IC40 combo, at 0.05 µM): 0.533% and 4.89%
- inhibition ([13]; at 0.5 µM): -14.3% (inactive) and -20.5% (inactive)
- inhibition ([13]; cisplatin combo, at 0.05 µM): -3.04% and 2.23%
- inhibition ([13]; cisplatin combo, at 0.5 µM): -8.41% and -26.1%
- inhibition ([13]; cisplatin combo, at 5 µM): -23% and -33%
- inhibition ([13]; measured here: 5 uM single agent, at 5 µM): -7.66% and -8.57%
- inhibition ([14]; at 0.5 µM): -2.13% (inactive) and -19.9% (inactive)
- inhibition [14, 37]: 3.73% and -32%
- inhibition [14, 22]: 9.09% and -1.53%
- inhibition [14, 23]: 76.5% and 57.3%
- inhibition ([15]; at 0.5 µM): 3.43% (inactive) and -25.3% (inactive)
- inhibition ([15]; measured here: with BGB IC20, at 0.5 µM): -0.749% and -38.9%
- inhibition ([15]; measured here: with BGB IC20, at 5 µM): 44.9% and 11%
- inhibition ([15]; measured here: with cisplatin IC20, at 0.5 µM): 2.7% and -32%
- inhibition ([15]; measured here: with cisplatin IC20, at 5 µM): 37% and 41.2%
- inhibition ([15]; single agent, at 5 µM): 58.5% and 39.5%
- inhibition ([1]; at 0.5 µM): 94% (active) and 94.9% (active)
- inhibition [1, 16]: 94.8% and 95%
- inhibition [1, 17]: 91.9% and 95.1%
- inhibition ([2]; at 0.5 µM): 5.8% (inactive) and 2.84% (inactive)
- inhibition [2, 18]: 3.8% and -3.69%
- inhibition [2, 19]: 2.93% and 14.9%
- inhibition ([3]; at 0.5 µM): 2.58% (inactive) and -11.8% (inactive)
- inhibition [3, 20]: -5.13% and -19.7%
- inhibition [3, 21]: -18.9% and -14.7%
- inhibition ([4]; at 0.5 µM): 12% (inactive) and -3.14% (inactive)
- inhibition [4, 22]: 3.75% and 4.65%
- inhibition [4, 23]: 69.4% and 48.7%
- inhibition ([5]; at 0.5 µM): 2.72% (inactive) and -8.67% (inactive)
- inhibition [5, 24]: 0.63% and 6.32%
- inhibition [5, 25]: 12.4%
- inhibition [5, 26]: -0.776% and -26.9%
- inhibition [5, 27]: 1.99% and 20.7%
- inhibition [6, 28]: 34% and 13%
- inhibition ([6]; at 0.5 µM): 3.6% (inactive) and -10.5% (inactive)
- inhibition [6, 29]: 32.8% and 23%
- inhibition [7]: 13.7% (inactive) and -16.7% (inactive)
- inhibition [7, 30]: 0.417% and -14%
- inhibition [7, 31]: 20% and -36.2%
- inhibition ([8]; at 0.5 µM): -17.4% (inactive) and 8.96% (inactive)
- inhibition [8, 32]: -38.6% and 6.07%
- inhibition ([8]; cisplatin combination, at 5 µM): 36.8% and 59.3%
- inhibition [8, 33]: -18.2% and 2.24%
- inhibition ([8]; single agent, at 5 µM): -9.05% and -4.51%
- inhibition ([9]; at 0.5 µM): 0.9% (inactive) and -15.3% (inactive)
- inhibition ([9]; cisplatin combo, at 5 µM): 44.7% and 68%
- inhibition [9, 34]: 1.47% and -4.03%
- inhibition [9, 22]: 30.2% and -17.9%
- inhibition ([9]; single agent, at 5 µM): 8.81% and -20.7%
- inhibition ([10]; at 0.5 µM): 8.8% (inactive) and -39.7% (inactive)
- inhibition [10, 35]: 5.25% and -35.7%
- inhibition [10, 36]: 9.12% and -44.9%
- inhibition ([10]; single agent, at 0.05 µM): -7.3% and -43.1%
- inhibition ([10]; single agent, at 5 µM): 24% and -66.2%
